“And” between values parts separate entries of the source, which are not always exact repeats. Equal values may be shown once. This is part of a sample that, as a whole, favours compounds with a hit. Of some 83,000 tested, about 20% had one in any assay.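 48-hour exposure, single concentration, 96-well plates; percent growth endpoint where 0 means no net growth. Active: below 10.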 The source made the active and inactive calls.
Tests used:
Assay in all cases: NCI-60 one-dose screen, 48 h (100 = growth as untreated, 0 = no growth, -100 = all killed)
[1] = test system: HCT-15 colon; settings: 10 µM
[2] = test system: HT29 colon; settings: 10 µM
[3] = test system: SNB-19 CNS; settings: 10 µM
[4] = test system: U251 CNS; settings: 10 µM
[5] = test system: PC-3 prostate; settings: 10 µM
[6] = test system: SK-MEL-5 melanoma; settings: 10 µM
[7] = test system: UACC-62 melanoma; settings: 10 µM unless noted
[8] = test system: LOX IMVI melanoma; settings: 10 µM
[9] = test system: SK-MEL-2 melanoma; settings: 10 µM
[10] = test system: SN12C renal; settings: 10 µM
[11] = test system: UO-31 renal; settings: 10 µM
[12] = test system: ACHN renal; settings: 10 µM
[13] = test system: CAKI-1 renal; settings: 10 µM
[14] = test system: A498 renal; settings: 10 µM
[15] = test system: HL-60(TB) leukemia; settings: 10 µM
[16] = test system: CCRF-CEM leukemia; settings: 10 µM
[17] = test system: TK-10 renal; settings: 10 µM unless noted
[18] = test system: SNB-75 CNS; settings: 10 µM
[19] = test system: SK-MEL-28 melanoma; settings: 10 µM
[20] = test system: EKVX NSCLC; settings: 10 µM

SMILES	growth [1]	growth [2]	growth [3]	growth [4]	growth [5]	growth [6]	growth [7]	growth [8]	growth [9]	growth [10]	growth [11]	growth [12]	growth [13]	growth [14]	growth [15]	growth [16]	growth [17]	growth [18]	growth [19]	growth [20]
O=[N+]([O-])/C=C\c1ccc2c(c1)OCO2	78.4% (inactive)	58.2% (inactive)	102% (inactive)	71.1% (inactive)	83% (inactive)	94.3% (inactive)	82.5% (inactive)	18.9% (inactive)	115% (inactive)	94.2% (inactive)	64.5% (inactive)	90.4% (inactive)	86.6% (inactive)	96.5% (inactive)	106% (inactive)	92.5% (inactive)	–	–	–	–
COc1cc2c3cc1Oc1c(OC)c(OC)cc4c1C(Cc1ccc(cc1)Oc1cc(ccc1O)CC3N(C)CC2)N(C)CC4 (stereo not drawn)	–	–	–	–	–	–	-16.8% [100 µM] (active) and -81.7% [100 µM] (active)	–	–	–	–	–	–	–	–	–	48% [100 µM] (inactive) and -100% [100 µM] (active)	–	–	–
CC(=O)Nc1c2sscc-2n(C)c1=O	-100% (active)	-76.2% (active)	-100% (active)	–	-95.9% (active)	-100% (active)	-99.2% (active)	-98.3% (active)	-76% (active)	-98.5% (active)	-100% (active)	–	-100% (active)	-100% (active)	-53% (active)	-58.3% (active)	-100% (active)	-98.3% (active)	–	–
COc1cc(/C=C/[N+](=O)[O-])cc(Br)c1OC	7.99% (active)	–	49% (inactive)	-21.2% (active)	31.1% (inactive)	24.5% (inactive)	-5.62% (active)	-100% (active)	–	28.7% (inactive)	-1.36% (active)	60.7% (inactive)	61.3% (inactive)	–	0.838% (active)	6.59% (active)	-38.1% (active)	19.5% (inactive)	-19.8% (active)	–
O=[N+]([O-])c1ccc(N(CCO)CCO)c2c1no[n+]2[O-]	–	-78.6% (active)	-17.9% (active)	-69.2% (active)	-5.95% (active)	-73.9% (active)	-41.6% (active)	-26.5% (active)	-16.3% (active)	-4.84% (active)	7.25% (active)	–	-11.9% (active)	-15.6% (active)	-33.1% (active)	-38% (active)	-13.4% (active)	-39.3% (active)	-8.85% (active)	–
COc1ccc(/C=C\[N+](=O)[O-])cc1OC	53.9% (inactive) and 17.4% (inactive)	41.3% (inactive) and 24.7% (inactive)	82.5% (inactive) and 63.1% (inactive)	–	68.9% (inactive) and 77.1% (inactive)	72.6% (inactive) and 56.4% (inactive)	74.1% (inactive) and 50% (inactive)	2.99% (active) and -69.2% (active)	92% (inactive) and 92.7% (inactive)	81.4% (inactive)	33.1% (inactive) and 75.1% (inactive)	–	63.1% (inactive) and 58.6% (inactive)	92.9% (inactive) and 77.8% (inactive)	44.3% (inactive) and 2.41% (active)	70.2% (inactive) and 27.2% (inactive)	–	65.2% (inactive)	50.4% (inactive)	–
C[C@H]1CC[C@@]2(NC1)O[C@H]1C[C@H]3[C@@H]4CC[C@H]5C[C@@H](O)CC[C@]5(C)[C@H]4CC[C@]3(C)[C@H]1[C@@H]2C	–	–	–	–	–	–	8.84% [100 µM] (active) and 2.39% [100 µM] (active)	–	–	–	–	–	–	–	–	–	25.1% [100 µM] (inactive) and -60.4% [100 µM] (active)	–	–	–
CC[C@@H](C)[C@@H]1NC(=O)C(NC(=O)C(CC(C)C)N(C)C(=O)C2CCCN2C(=O)C(C)O)C(C)OC(=O)C(Cc2ccc(OC)cc2)N(C)C(=O)C2CCCN2C(=O)C(CC(C)C)NC(=O)C(C)C(=O)C(C(C)C)OC(=O)C[C@H]1O (stereo partly drawn)	-32.7% (active)	-53.2% (active)	-44% (active)	–	-37.2% (active)	-98.1% (active)	-68.9% (active)	-70.2% (active)	-52.4% (active)	-14.5% (active)	-33.2% (active)	-70.5% (active)	-6.01% (active)	–	-25.2% (active)	-20.7% (active)	-15.3% (active)	-95.7% (active)	–	-10.5% (active)
COc1cc(/C=C/[N+](=O)[O-])cc(OC)c1OC	-9.12% (active)	-27.1% (active)	56.5% (inactive)	–	6.51% (active)	–	-26.9% (active)	-71.7% (active)	63.6% (inactive)	30.7% (inactive)	-85.3% (active)	–	-78.2% (active)	47.1% (inactive)	-16.6% (active)	–	–	18.9% (inactive)	-7.3% (active)	–
O=C(CBr)Nc1ccccc1	55.6% (inactive)	103% (inactive)	94.9% (inactive)	–	95.2% (inactive)	97.3% (inactive)	99.6% (inactive)	9.08% (active)	97% (inactive)	91% (inactive)	84.9% (inactive)	104% (inactive)	106% (inactive)	108% (inactive)	96.1% (inactive)	14.7% (inactive)	–	100% (inactive)	113% (inactive)	–
S=C=NCCc1ccccc1	51.7% (inactive)	31.9% (inactive)	54.3% (inactive)	–	64.2% (inactive)	-28.2% (active)	55% (inactive)	32.2% (inactive)	104% (inactive)	68.4% (inactive)	51.3% (inactive)	–	69.4% (inactive)	–	9.55% (active)	16.7% (inactive)	–	54.2% (inactive)	–	127% (inactive)
COc1ccc2c(ccc3oc([N+](=O)[O-])cc32)c1	5.1% (active)	-8.59% (active)	5.8% (active)	–	9.56% (active)	-80.4% (active)	-60.2% (active)	-35.9% (active)	–	6.57% (active)	-13.4% (active)	2.78% (active)	5.89% (active)	-76.1% (active)	-31.4% (active)	4.13% (active)	–	-68.5% (active)	-39.6% (active)	–
O=C1C=Cc2ccccc2C1=O	46.9% (inactive)	112% (inactive)	72.7% (inactive)	–	72.9% (inactive)	31.3% (inactive)	100% (inactive)	90% (inactive)	55.3% (inactive)	92.1% (inactive)	50.3% (inactive)	46.5% (inactive)	86.2% (inactive)	91.3% (inactive)	87.3% (inactive)	74.1% (inactive)	–	–	53.2% (inactive)	82.6% (inactive)
CCOC(=O)c1[nH]cnc1/N=N/N(C)N	–	–	–	–	–	–	75.8% [100 µM] (inactive) and -1.61% [100 µM] (active)	–	–	–	–	–	–	–	–	–	99.8% [100 µM] (inactive) and -100% [100 µM] (active)	–	–	–
Cc1cc(C)c(C[N+](C)(C)C)c(C)c1C	7.64% (active)	3.52% (active)	16.1% (inactive)	–	14.3% (inactive)	5.57% (active)	–	-28.2% (active)	-19.5% (active)	0.359% (active)	4.54% (active)	6.7% (active)	5.45% (active)	8.63% (active)	–	-2.18% (active)	–	8.87% (active)	-9.07% (active)	–
Cc1cc(C(C)(C)c2ccc(O)c(C)c2)ccc1O	93.9% (inactive)	–	100% (inactive)	–	123% (inactive)	88% (inactive)	79.3% (inactive)	85.3% (inactive)	–	89.9% (inactive)	79% (inactive)	–	84.7% (inactive)	102% (inactive)	71.4% (inactive)	127% (inactive)	98.9% (inactive)	73.7% (inactive)	100% (inactive)	–

Reference: PubChem BioAssay (NCI)
